Experiment [1] deals with Cytochrome P450 3A4 (Homo sapiens) (UniProt P08684). The experiment can be described thus: qHTS Assay for Activators of Cytochrome P450 3A4 (AID 885). Also: nearly all actives have a fitted effect of over 65% in size. The essentials: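 Steps: enzyme/substrate mix dispensed; compound added, 10 min RT; NADPH regeneration solution added, 60 min RT; luciferin detection buffer stops reaction; 20 min later luminescence measured.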
Experiment [2] can be described thus: Confirmation and Secondary Assay for Modulators of Hemoglobin Beta Chain Splicing at IVS2 654 locus (AID 910).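 Also: HeLa cells stably carrying EGFP split by mutant beta-globin IVS2-654 intron; per-well total GFP intensity by laser scanning cytometry after 2-day treatment; % of control where 0% means no effect.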 In a few lines: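 Readout: per-well total peak green fluorescence (488 nm ex, 500–520 nm em) from objects 5–250 µm, reflecting correct splicing of an EGFP-654 reporter. Compounds were applied for 2 days at 37 °C to overnight-plated HeLa EGFP-654 cells; controls were DMSO and 500 nM IVS2-654 PNA.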

Experiment [3] can be described thus: Confirmation and Secondary Assay for Modulators of Hemoglobin Beta Chain Splicing at IVS2 705 locus (AID 930).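 Also: HeLa cells stably expressing the EGFP-705 splicing reporter; % of control where 0% means no effect.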 The essentials: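 Assay measures total GFP intensity per well in HeLa EGFP-705 cells after 2 days with compound; mis-splicing normally truncates EGFP, so fluorescence indicates corrected splicing.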
Experiment [4] is described as follows: qHTS Assay for Lipid Storage Modulators (AID 1519; calls by dose curve; as to activity change, negative = inhibition: % is scaled to controls: 0 for no effect and ±100 for the full control effect). As to conditions: Drosophila S3 cells, BODIPY lipid droplet/cell ratio, laser cytometry, cells loaded with oleic acid. In a few lines: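 Cells seeded at 5,000 per well were treated with compounds over a concentration series and loaded with oleic acid (400 uM, as added). Lipid droplet fluorescence (488 nm excitation, 500-530 nm channel) was read by laser-scanning cytometry and normalized to 20 uM Triacsin C.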
A general note: Quantitative high-throughput screening tests each substance at several concentrations.

Experiment [5] concerns the target ATP-dependent 6-phosphofructokinase (Trypanosoma brucei brucei) (UniProt O15648). The experiment can be described thus: qHTS Assay to Find Inhibitors of T. brucei phosphofructokinase: hit validation (AID 492961).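 Also: luminescence reports ADP formed as PFK phosphorylates fructose-6-phosphate with ATP; % is scaled to controls: 0 for no effect and ±100 for the full control effect.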 In a few lines: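 Measures ADP output of PFK (1.25 nM) at 0.1 mM ATP, 0.5 mM F6P, pH 8.0 TEA buffer with 5 mM MgCl2. No-enzyme wells define full inhibition; uninhibited enzyme wells define zero.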

Experiment [6] concerns the target Luciferin 4-monooxygenase (Photinus pyralis) (UniProt P08659). The experiment can be described thus: Biochemical firefly luciferase enzyme assay for NPC (AID 624030).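 Also: purified P. pyralis luciferase at 10 nM with luciferin and ATP substrate; 0% = DMSO and -100% = full luciferase inhibition by PTC124 control; nearly all actives have a fitted effect of over 70% in size.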 The essentials:
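Direct inhibition of firefly luciferase enzyme (10 nM final, 50 mM Tris Acetate) assessed by luminescence within 5 minutes. Percent activity scaled between DMSO and PTC124 positive control, with concentration-effect curves classified by fit quality and response.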

A short description of experiment [7]: S16 Schwann cell viability assay (CellTiter-Glo assay) (AID 624031).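 Also: native untransfected S16 rat Schwann cells; cellular ATP luminescence as a viability measure; plate controls were DMSO-treated cells for no effect and cell-free wells for full effect; nearly all actives have a fitted effect of over 70% in size.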 In a few lines: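 Concentration-effect curves come from CellTiter-Glo luminescence of S16 rat Schwann cells after 24 h compound exposure. Each reading was normalized to DMSO wells (0%) and wells without cells, and curves were ranked by r2 and response magnitude.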
A general note: In ATP-based viability assays light output follows the ATP content of the culture.

Experiment [8] in a line: S16 Schwann cell PMP22 intronic element firefly luciferase assay (AID 624032).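 Also: plate controls were DMSO for no effect and PTC124 positive control mean for full effect; nearly all actives have a fitted effect of over 30% in size.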 The essentials: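 Luciferase reporter of PMP22 intronic-element expression in stably transfected S16 rat Schwann cells, read by ONE-Glo luminescence after 24 h compound exposure at 37 C. Activity scaled between DMSO (0%) and positive-control PTC124; concentration-effect curves quality-classified.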

The nature of experiment [9]: S16 Schwann cell PMP22 intronic element beta-lactamase assay (AID 624044; calls by dose curve;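 also: 0% = DMSO and -100% = potassium clavulanate positive control; nearly all actives have a fitted effect of over 15% in size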). The essentials: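 Rat S16 Schwann cells with beta-Lac driven by a PMP22 intronic element, compound-treated 24 h at 37 °C. LiveBLAzer FRET B/G read: 460 nm normalized to potassium clavulanate vs DMSO; 535 nm FRET as viability; concentration-effect curves classified.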
The next experiment concerns 7G8. The experiment can be described thus: qHTS profiling for inhibitors of Plasmodium falciparum proliferation (AID 504749). Also: potency is read from the fitted curve at half-maximal effect; nearly all actives have a fitted effect of over 60% in size. As to conditions: P. falciparum in erythrocytes, SYBR Green DNA, 72 h; series mostly up to 12.8 µM. The essentials:
(§1)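 Three-day growth assay of blood-stage parasites in erythrocytes (0.3% parasitemia, 2.5% hematocrit) at 37 C, 5% CO2, quantified by SYBR Green DNA staining after overnight detergent lysis.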

For a further experiment, the system named is AA1029. The experiment is described as above. As to conditions: P. falciparum in erythrocytes, SYBR Green DNA, 72 h; series mostly up to 12.8 µM. In a few lines:
as §1

For the next experiment, the system named is AS120. Described as above. As to conditions: P. falciparum in erythrocytes, SYBR Green DNA, 72 h; series mostly up to 12.8 µM. In a few lines: as §1
In a further experiment the test system is ATS95. Described as above. As to conditions: P. falciparum in erythrocytes, SYBR Green DNA, 72 h; series mostly up to 12.8 µM. In a few lines:
as §1

A further experiment concerns CP194. Described as above. As to conditions: P. falciparum in erythrocytes, SYBR Green DNA, 72 h; series mostly up to 12.8 µM. In a few lines:
as §1

A further experiment concerns CP203. The description is as above. As to conditions: P. falciparum in erythrocytes, SYBR Green DNA, 72 h; series mostly up to 12.8 µM. The essentials: as §1
Another experiment deals with CP237. Described as above. As to conditions: P. falciparum in erythrocytes, SYBR Green DNA, 72 h; series mostly up to 12.8 µM. In a few lines:
as §1

The next experiment relates to CP238. The experiment is described as above. As to conditions: P. falciparum in erythrocytes, SYBR Green DNA, 72 h; series mostly up to 12.8 µM. The essentials: as §1

Inconclusive results are not listed. Calls of active or inactive are those of the source. Unless noted, calls follow the shape of the dose curve; as a rule, active = well fitted curve in the direction sought with a large enough effect; inconclusive = small, poorly fitted or top-dose-only effect, or another doubt; inactive = no such curve, though single readings can be large; an effect the other way counts as inactive or inconclusive.

Results on 1 compound are retold here after PubChem BioAssay (NCATS).

Luciferin 4-monooxygenase (Photinus pyralis), sequence (P08659 whole entry, looked up): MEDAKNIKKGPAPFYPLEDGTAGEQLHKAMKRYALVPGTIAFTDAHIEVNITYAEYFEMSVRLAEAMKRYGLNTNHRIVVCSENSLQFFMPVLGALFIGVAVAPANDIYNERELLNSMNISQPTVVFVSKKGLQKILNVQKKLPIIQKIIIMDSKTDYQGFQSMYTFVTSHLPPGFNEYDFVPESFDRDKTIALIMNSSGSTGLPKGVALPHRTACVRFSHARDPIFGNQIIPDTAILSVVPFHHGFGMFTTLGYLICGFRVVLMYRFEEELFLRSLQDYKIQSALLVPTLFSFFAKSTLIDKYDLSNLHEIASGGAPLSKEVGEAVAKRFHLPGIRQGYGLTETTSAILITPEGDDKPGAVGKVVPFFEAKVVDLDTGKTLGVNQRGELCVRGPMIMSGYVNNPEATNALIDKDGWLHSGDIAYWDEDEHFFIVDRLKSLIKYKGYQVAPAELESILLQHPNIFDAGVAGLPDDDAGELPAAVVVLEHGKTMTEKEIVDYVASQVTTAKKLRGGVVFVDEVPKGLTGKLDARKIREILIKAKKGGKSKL
Cytochrome P450 3A4 (Homo sapiens), sequence (P08684 whole entry, looked up): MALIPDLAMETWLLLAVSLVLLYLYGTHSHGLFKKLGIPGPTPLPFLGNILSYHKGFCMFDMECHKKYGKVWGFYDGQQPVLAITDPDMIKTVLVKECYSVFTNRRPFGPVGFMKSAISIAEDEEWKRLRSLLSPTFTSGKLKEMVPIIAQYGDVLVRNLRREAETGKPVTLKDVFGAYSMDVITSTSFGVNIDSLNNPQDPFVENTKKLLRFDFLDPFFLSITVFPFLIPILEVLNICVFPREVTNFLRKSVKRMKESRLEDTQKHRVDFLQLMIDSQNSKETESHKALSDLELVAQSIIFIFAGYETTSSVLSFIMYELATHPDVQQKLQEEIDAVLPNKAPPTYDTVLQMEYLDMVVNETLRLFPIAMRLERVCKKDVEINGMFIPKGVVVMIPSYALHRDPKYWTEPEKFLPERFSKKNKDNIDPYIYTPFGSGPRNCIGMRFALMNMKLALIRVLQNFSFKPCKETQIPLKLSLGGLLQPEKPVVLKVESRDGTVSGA
ATP-dependent 6-phosphofructokinase (Trypanosoma brucei brucei), sequence (O15648 whole entry, looked up): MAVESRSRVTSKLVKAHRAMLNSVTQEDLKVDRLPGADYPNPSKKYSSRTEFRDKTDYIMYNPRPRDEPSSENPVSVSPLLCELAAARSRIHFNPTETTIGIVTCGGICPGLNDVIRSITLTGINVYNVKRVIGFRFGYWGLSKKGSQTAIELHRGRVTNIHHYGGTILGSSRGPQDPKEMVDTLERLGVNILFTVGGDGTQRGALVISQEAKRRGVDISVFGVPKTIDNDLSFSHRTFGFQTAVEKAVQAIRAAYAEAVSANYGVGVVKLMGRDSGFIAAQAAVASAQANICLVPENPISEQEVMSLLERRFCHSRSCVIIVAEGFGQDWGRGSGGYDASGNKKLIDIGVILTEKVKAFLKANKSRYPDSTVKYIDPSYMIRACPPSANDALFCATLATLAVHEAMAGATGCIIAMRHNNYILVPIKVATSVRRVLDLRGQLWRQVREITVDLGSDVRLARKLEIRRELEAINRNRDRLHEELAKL

Take `CCC(=O)O[C@@]1(C(=O)CCl)C(C)CC2C3CCC4=CC(=O)C=C[C@@]4(C)[C@]3(F)C(O)C[C@]21C` (some centres undefined): the Potency result in experiment [1], in experiment [2], in experiment [3], in experiment [6], in [8] and in [9] was “inactive” throughout. Further, in experiment [4] (at 57.5 µM (top of the series)), the activity change, negative = inhibition was 11.7% (inactive). Also, the max response in experiment [4] (measured here: cell count channel max response) was found to be 9.83%; in experiment [4] (measured here: lipid channel max response), 20.1%. The compound was called inactive in [5] and in [7]. For the same compound, the Potency with 7G8 is 3.98 µM (active); in the experiment with AA1029, 10 µM (active); in the experiment with AS120, 10 µM (active); with ATS95 it was 11.2 µM (active); in the experiment with CP194, 15.1 µM (active); with CP203 it was 13.5 µM (active). In addition, the values for the Potency in the experiment with CP237 and with CP238 were 10 µM (active) and 7.94 µM (active), respectively.
